FadD28 FP inh = inhibitors of FadD28 bisubstrate probe binding, primary screen, biochemical, fluorescence polarization, single point. actives 0.22% (n = 360,000). inhibition, % at 12.5 µM. Mycobacterium tuberculosis FadD28 fatty-acid-AMP ligase; in the data active = inhibition above about 8.5%, passing the limit was not always enough; inconclusive = no clear call, values can overlap the other calls
Rv3671c inh = Rv3671c serine protease inhibitors, primary screen, biochemical, fluorescence polarization, M. tuberculosis H37Rv; P9WHR9; inhibition, % at 5.96 µM; actives 0.048% (n = 320,000); in the data active = inhibition above about 38%;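 also: extracellular domain of Rv3671c used as enzyme; 0% = enzyme with DMSO and 100% = no enzyme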
Target sequence (P9WHR9 whole entry, looked up, the tested form may be a part): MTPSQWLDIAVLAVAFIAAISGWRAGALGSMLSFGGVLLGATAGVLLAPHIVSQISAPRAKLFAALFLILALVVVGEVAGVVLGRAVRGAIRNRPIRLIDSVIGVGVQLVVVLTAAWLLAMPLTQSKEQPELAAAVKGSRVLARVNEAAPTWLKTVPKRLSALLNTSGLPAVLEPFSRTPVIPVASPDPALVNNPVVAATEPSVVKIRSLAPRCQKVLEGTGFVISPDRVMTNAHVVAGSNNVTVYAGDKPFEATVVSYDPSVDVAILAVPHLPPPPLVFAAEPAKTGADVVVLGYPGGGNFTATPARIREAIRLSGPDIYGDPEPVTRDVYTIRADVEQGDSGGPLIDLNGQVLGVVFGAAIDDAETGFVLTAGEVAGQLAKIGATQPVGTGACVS
BioA inh-1 = M. tuberculosis BioA enzyme inhibitors, primary screen, biochemical, plate reader, single point, HTS; purified M. tuberculosis BioA enzyme; actives 0.096% (n = 360,000); AID 602481, 2012; inhibition, % at 9.99 µM; 7,8-diaminopelargonic acid synthase BioA (Mycobacterium tuberculosis); in the data active = inhibition above about 40%; inconclusive = no clear call, values can overlap the other calls
RecA splice inh = Mtb RecA intein splicing inhibitors, primary screen, biochemical, fluorescence, HTS. Protein RecA (Mycobacterium tuberculosis (strain ATCC 25618 / H37Rv)), P9WHJ3. cell-free RecA intein splicing. inhibition, % (test concentration not listed). actives 0.75% (n = 290,000). AID 2221, 2009; in the data active = inhibition above about 30%; inconclusive = no clear call, values can overlap the other calls;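 also: 0% = vehicle wells and 100% = reference inhibitor control wells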
TcdB inh = TcdB glycohydrolase inhibitors, primary screen, biochemical, single point, plate reader. inhibition, % at 9.99 µM. actives 0.24% (n = 350,000). AID 652162, 2013. TcdB glycohydrolase enzymatic assay; in the data active = inhibition above about 10%
Mtb UGM inh = M. tuberculosis UGM enzyme inhibitors, primary screen, biochemical, fluorescence polarization, single point | actives 0.06% (n = 320,000) | inhibition, % at 10 µM | purified UGM, fluorescence polarization probe displacement | UDP-galactopyranose mutase (Mycobacterium tuberculosis (strain ATCC 25618 / H37Rv)), … | AID 504406, 2011; in the data active = inhibition above about 10%, passing the limit was not always enough; inconclusive = no clear call, values can overlap the other calls
BioA inh-2 = Mtb BioA enzyme inhibitors, dose response, biochemical, plate reader, cherry-pick samples, set 03 | purified BioA enzyme | max activity, % | shares compounds with BioA inh-1 | 310 tested, under 10 active;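 also: top concentration of the dilution series was 10 µM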
HepG2 tox 2 = cytotoxicity in HepG2 cells, dose response, cytotoxicity control, cell-based, plate reader, cherry-pick, two tests; max activity, %; 310 tested, under 10 active; AID 651898, 2012; shares compounds with BioA inh-1
3T3 cytotox 5 = cytotoxicity in NIH3T3 fibroblasts, dose response, cytotoxicity control, cell-based, plate reader, cherry-pick, two tests; shares compounds with BioA inh-1; 310 tested, under 10 active; activity change, negative = cytotoxicity, % at 26 µM
Numbers without * were called inactive; i = inactive; ? = inconclusive; · = no result given; [ ] = another dose, or the depositor's remark. In the library only some 0.9% were active in any assay of this set; here they are far more common. Unless noted, no rule for the calls is given here.

SMILES | FadD28 FP inh | Rv3671c inh | BioA inh-1 | RecA splice inh | TcdB inh | Mtb UGM inh | BioA inh-2 | HepG2 tox 2 | 3T3 cytotox 5
COc1ccc(-c2n[nH]c3c2CN(C(=O)c2ccc(OC)c(OC)c2)CC3)cc1 | -2 | -3 | 86* | 2 | 1 | -2 | -8 | 29 | 7
Cc1cccc(-n2c(SCC(=O)N(C)C3CCS(=O)(=O)C3)nc3ccccc3c2=O)c1C (stereo not given) | -4 | -4 | 47* | 0 | 1 | -1 | 3 | 17 | 4
COc1ccc(C(=O)N/N=C/c2ccc(OC)c(COc3ccc(F)cc3)c2)cc1 | -2 | -20 | 0 | -1 | 2 | -1 | · | · | ·
CC(C)(C)[C@@H]1C=C(C(=O)NCc2nc3ccccc3[nH]2)O[C@H](OCc2ccc(CO)cc2)C1 | · | · | · | · | 0 | · | · | · | ·
COc1cc(C2C(C#N)=C(N)Oc3n[nH]c(-c4ccncc4)c32)cc(OC)c1OC (stereo not given) | 0 | -8 | -1 | -4 | · | 3 | · | · | ·
O=C(Nc1ccc(-c2cn3ccsc3n2)cc1)C1CC1 | 1 | 8 | -3 | -3 | · | 0 | · | · | ·
CC(=O)N1[C@H](C(=O)NC2CCC2)[C@@H](CO)[C@@H]2Cn3c(ccc(C4=CCCC4)c3=O)[C@@H]21 | · | · | · | · | 0 | · | · | · | ·
CC(=O)N1CC[C@@H]2[C@@H](CO)N(C)c3ccc(-c4ccccc4)cc3[C@@H]21 | · | · | 42* | · | 17* | · | 18 | i | 10
C[C@H]1CN([C@@H](C)CO)C(=O)c2cccc(NS(=O)(=O)c3cn(C)cn3)c2O[C@@H]1CN(C)S(=O)(=O)c1cccs1 | · | · | -1 | · | -1 | · | · | · | ·
COc1cc(C(=O)N2Cc3cc4ccccc4nc3C2C)cc(OC)c1OC (stereo not given) | 0 | · | 69* | · | 1 | · | -4 | 25 | 7
CCCCN1C(=O)c2ccc(C(=O)Nc3cccnc3)cc2C1=O | 1 | -5 | 82* | 3 | · | -1 | -7 | 6 | -1
Cc1nc2nc(SCC(=O)NCCCN3CCOCC3)nn2c(C)c1Cc1ccccc1 | 0 | 18 | 47* | 2 | 1 | 1 | -5 | 7 | 9
Cc1noc(C)c1S(=O)(=O)N(C)C[C@@H]1OCCCC[C@H](C)Oc2ccc(NC(=O)Nc3ccc(C(F)(F)F)cc3)cc2C(=O)N([C@H](C)CO)C[C@@H]1C | · | · | 0 | · | 1 | · | · | · | ·
Cc1nc2nc(SCC(=O)NCCCN3CCCCC3)nn2c(C)c1Cc1ccccc1 | -1 | -9 | 37 | · | -2 | -2 | · | · | ·
O=C(C[C@H]1C[C@H]2c3cc(NC(=O)NC4CCCCC4)ccc3O[C@H]2[C@@H](CO)O1)NCc1ccccc1 | · | · | 0 | · | -9 | · | · | · | ·
CN1CCN(c2ncnc3c2[nH]c2ccc(F)cc23)CC1 | 0 | 4 | 70* | · | · | -1 | -6 | -9 | -5
CCNC(=O)C[C@H]1CC[C@H]2[C@H](COc3ccc(NC(=O)c4ccc5c(c4)OCO5)cc3C(=O)N2C)O1 | · | · | 1 | · | 0 | · | · | · | ·
C=C(C)n1c(=O)n(Cc2ccccc2C)c2ccccc21 | -3 | -5 | 48* | 6 | 1 | 0 | -10 | -14 | -18
Cn1c(=O)n2n(c1=O)[C@H](C1CC1)C=C1CN3[C@@H]([C@H](Cc4ccccc4)OC(=O)[C@@H]3Cc3ccccc3)[C@@H]12 | · | · | · | · | 1 | · | · | · | ·
COC(=O)c1sc(N)c(C(=O)OC)c1COC(=O)c1c(C)noc1C | -1 | -19 | 0 | 3 | · | -1 | · | · | ·
O=C(Nc1ccc2c(c1)[C@H]1C[C@@H](CC(=O)N3CCc4ccccc4C3)O[C@@H](CO)[C@H]1O2)c1cccnc1 | · | · | 42* | · | 1 | · | -6 | i | -5
CN1c2ccc(-c3cccc(F)c3)cc2[C@H]2[C@H](CCN2C(=O)c2ccc3c(c2)OCO3)[C@H]1CO | · | · | 99* | · | 2 | · | -5 | i | -3[23.5 µM]
CC(=O)N(C)C[C@@H]1Oc2ncc(C#C[C@H](C)O)cc2C(=O)N([C@H](C)CO)C[C@@H]1C | · | · | -2 | · | 0 | · | · | · | ·
CCC(C)c1ccc(NC(=S)NCc2cccs2)cc1 (stereo not given) | 7 | 2 | 0 | 9 | · | 1 | · | · | ·
COc1ccc(CN(C)C[C@@H]2Oc3ccc(NS(=O)(=O)c4cn(C)cn4)cc3CC(=O)N([C@@H](C)CO)C[C@H]2C)cc1 | · | · | -1 | · | 0 | · | · | · | ·
SMILES | FadD28 FP inh | Rv3671c inh | BioA inh-1 | RecA splice inh | TcdB inh | Mtb UGM inh | BioA inh-2 | HepG2 tox 2 | 3T3 cytotox 5
CC(C)n1c(N2CCN(C(=O)c3cccs3)CC2)nc2ccccc21 | 2 | 1 | 42* | · | · | 2 | 5 | 24 | 3
NNC(=O)c1cc(C23CC4CC(CC(C4)C2)C3)[nH]n1 | -2 | -11 | 0 | -2 | -9 | -1 | · | · | ·
C[C@@H]1CN([C@@H](C)CO)S(=O)(=O)c2ccc(C3=CCCC3)cc2O[C@@H]1CN(C)C(=O)c1ccccn1 | · | · | 0 | · | 0 | · | · | · | ·
CCC(=O)N1CC[C@@H]2[C@H]1c1cc(-c3cccc(F)c3)ccc1N(C)[C@@H]2CO | · | · | 90* | · | · | · | -4 | i | -7[23.5 µM]
CCC(=O)N1N=C(c2cccs2)CC1c1ccc(OC)cc1 (stereo not given) | -2 | · | 0 | 3 | 1 | 0 | · | · | ·
COc1cc2c(cc1NC(=O)c1cccnc1)CCCC2 | 0 | 5 | 56* | 7 | · | 1 | -7 | -12 | -8
C[C@H]1CCCCO[C@H](CN(C)Cc2ccncc2)[C@@H](C)CN([C@@H](C)CO)C(=O)c2cc(NS(=O)(=O)c3cn(C)cn3)ccc2O1 | · | · | -2 | · | 0 | · | · | · | ·
O=C(c1ccccc1F)N1CC[C@@H]2[C@H]1c1cc(Br)ccc1N[C@@H]2CO | · | · | 49* | · | 2 | · | 4 | i | 6
CC(=O)c1ccc(C(=O)N2CCCC(CCC(=O)N(C)CCc3ccccn3)C2)s1 (stereo not given) | 1 | -3 | 66* | 6 | -2 | -4 | 3 | -15 | -10
Cc1cc(C(=O)NC2CC(C)(C)Cc3c2cnn3-c2cccc(F)c2)nn1C (stereo not given) | 0 | -7 | 69* | · | 1 | -1 | -9 | -9 | -8
COc1ccc(CN(C)C[C@H]2Oc3ccc(NC(=O)CCC(F)(F)F)cc3CC(=O)N([C@H](C)CO)C[C@@H]2C)cc1 | · | · | 4 | · | 0 | · | · | · | ·
CN1c2ccc(-c3cccc(C#N)c3)cc2[C@H]2[C@H](CCN2C(=O)CC2CC2)[C@H]1CO | · | · | 65* | · | · | · | 17 | i | 3[23.5 µM]

From PubChem
